Test results from PubChem BioAssay AID1851 (National Center for Advancing Translational Sciences (NCATS), 2009).
Where “and” joins values, the source holds several entries; their conditions need not be identical. Equal values may be shown once. Hit rate of the full screen: of about 16,000 compounds, about 5,700 (36%) were called active. Roughly 24% stayed inconclusive and do not appear here. The call rests on the fitted dose curve; in most records, active means well fitted curve in the direction sought with a large enough effect; inconclusive means small, poorly fitted or top-dose-only effect, or effect the other way; inactive means no such curve, though single readings can be large or run the other way. The list shows a part of the results.

The molecules below were run against Cytochrome P450 1A2 (Homo sapiens) (UniProt P05177) (assay: Cytochrome panel assay with activity outcomes). Details: recombinant CYP, pro-luciferin dealkylation, luminescence, p450-cyp1a2; series mostly up to 57.1 µM.
On the % scale 0 is the no-effect control and ±100 the full control effect.

Cytochrome P450 1A2 (Homo sapiens), sequence (P05177 whole entry, looked up): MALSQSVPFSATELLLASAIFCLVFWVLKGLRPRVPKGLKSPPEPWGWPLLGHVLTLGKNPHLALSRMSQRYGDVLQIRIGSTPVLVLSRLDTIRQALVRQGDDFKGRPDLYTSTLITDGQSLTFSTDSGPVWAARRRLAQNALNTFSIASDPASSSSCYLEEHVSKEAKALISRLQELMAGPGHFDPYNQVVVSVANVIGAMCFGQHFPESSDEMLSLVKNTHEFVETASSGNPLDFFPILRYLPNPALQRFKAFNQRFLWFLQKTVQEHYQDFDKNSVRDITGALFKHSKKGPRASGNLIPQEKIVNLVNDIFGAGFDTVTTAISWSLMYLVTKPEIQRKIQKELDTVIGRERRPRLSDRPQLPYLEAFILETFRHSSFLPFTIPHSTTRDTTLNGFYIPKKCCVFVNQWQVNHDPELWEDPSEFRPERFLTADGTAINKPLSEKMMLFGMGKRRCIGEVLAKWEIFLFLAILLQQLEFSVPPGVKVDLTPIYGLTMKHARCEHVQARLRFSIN

activity, negative = inhibition, inactive:
Nc1ncnc2c1ncn2[C@H]1O[C@@H](C(=O)O)[C@@H](O)[C@H]1O -10.9% [at 11.4 µM]
C[C@H](CN(C)C)C(=O)c1ccccc1C(=O)O -5.91% [at 11.4 µM]
O=C(O)[C@@H](c1ccccc1)[C@@H](C(=O)O)c1ccccc1 -12% [at 2.29 µM]
C[C@@H](N1CCOCC1)[C@@](O)(c1ccccc1)c1ccccn1 -2.48% [at 2.29 µM]
O=C(O)NCC1CCCCC1 (tested in a mixture with another compound) -10.2% [at 11.4 µM]
O=C1OCCC=C1[C@@H](O)CCc1ccccc1 -0.0227% [at 11.4 µM]
CO[C@@H]1COC(=O)[C@H](Cc2ccccc2)NC(=O)C/C=C\[C@@H](C)[C@H](OC)COC(=O)[C@@H](C)NC(=O)C/C=C\[C@H]1C -3.56% [at 11.4 µM] and 1.16% [at 11.4 µM]
C/C(CCN1CCc2nc(-c3ccccc3)c(-c3ccccc3)cc2C1)=N\O[C@@H](C)c1cc(-c2c(C)cc(C)cc2C)no1 9.44% [at 11.4 µM]
COC(=O)C/C=C\[C@H](C)[C@H](CO)NS(=O)(=O)c1ccc(C)cc1 -2.78% [at 11.4 µM]
CCOC(=O)Nc1ccc2c(c1)N(C(=O)CCN1CCOCC1)c1ccccc1S2 -7.96% [at 25.6 µM]
CC1=C/C(=N/O)C([C@H]2C=C(C)CC(C)(C)[C@@H]2O)C(C)(C)C1 (some centres undefined) -5.85% [at 11.4 µM]
NS(=O)(=O)c1ccc(N=Nc2nc3[nH]c(=O)[nH]c(=O)c3[nH]2)cc1 -13.4% [at 11.4 µM]

AC50, inactive:
O=C(O)C1=CCCNC1
C[C@@H]1CCC[C@H](C)N1NC(=O)c1ccc(Cl)c(S(N)(=O)=O)c1
CC12c3ccccc3C(c3ccccc31)C1C(=O)N(Cc3cccnc3)C(=O)C12 (centres undefined)
COc1cc(/C=C/C(=O)N2CCN(CC(O)COc3ccccc3)CC2)cc(OC)c1OC (centres undefined)
Cn1c(=O)[nH]c(=O)c2c1nc(CN(Cc1ccccc1)Cc1ccccc1)n2CCN1CCOCC1
CC1(C)S[C@@H]2[C@H](NC(=O)[C@@H](N)c3ccccc3)C(=O)N2[C@H]1C(=O)O[C@H]1OC(=O)c2ccccc21
COc1ccc(-c2noc(C3CCCN(C(=O)c4ccccc4OC)C3)n2)cc1OC (centres undefined)
CCCCCCCCCCCCCCCCCCOC[C@@H](COP(=O)([O-])OCC[N+](C)(C)C)OC
CCCN(CCC)CCc1cccc2c1CC(=O)N2
CC(=O)N1CCC2(CCN(Cc3nccs3)CC2)CC1
CC[C@H](C)N(C)C(=O)c1cc2ccccc2c(-c2ccccc2Cl)n1
O=C(NCCN1CCN(Cc2ccccc2)CC1)C1c2ccccc2C(=O)N2CCc3ccccc3C12 (centres undefined)
CN1CCC(=C2c3ccccc3CC(=O)c3sccc32)CC1
COc1ccc(C2N=C(N)N=C(N)N2c2ccccc2OC)cc1OC (centres undefined)
O=C(c1ccncc1)N1CCC2(CCCN(Cc3ccccc3)C2)CC1
Cc1cccc(C)c1NC(=O)C(c1ccccc1)N1CCC1=O (centres undefined)
Nc1ccn([C@@H]2CC[C@H](CO)O2)c(=O)n1
N[C@@H](Cc1ccc(O)c(O)c1)C(=O)O
CN1CCc2c(c3c(n2C)CCN(C)[C@H]3c2ccccc2F)[C@@H]1c1ccccc1F
C/C(=N\Nc1nnc(C)c(=O)[nH]1)C(=O)O
COC(=O)CSc1nnc(C)n1-c1cccc(OC)c1
COc1cccc(Cn2c(=O)c(-c3cccc(C#N)c3)nc3cnc(N4CCN(C)CC4)nc32)c1
C=CCn1c(C)c(C(C)=O)c(N2CCN(c3ccccc3)CC2)nc1=S
CCN(CC)CCNC(=O)Cn1nc(-c2ccc(C)cc2)ccc1=O
COCCCNC(=O)C1C2C=CC3(CN(Cc4ccc(C)cc4)C(=O)C13)O2 (centres undefined)
CC(=O)Nc1ccc2c(c1)OCCOCCOc1cc(NC(C)=O)ccc1OCCOCCOCCO2
CCC[C@H]1C[C@H](C(=O)N[C@H]([C@@H]2O[C@H](SC)[C@@H](O)[C@H](O)[C@@H]2O)[C@H](C)O)N(C)C1
COC(=O)c1ccc(NC(=O)c2ccccc2NS(=O)(=O)c2ccccc2)cc1
CCN(CC)c1ccc(SS(=O)(=O)O)cc1
COc1ccc(Cc2nnc(NC(=O)Cn3cnc4c3c(=O)n(C)c(=O)n4C)s2)cc1OC
CN1C(=O)OC(C)(C)C1=O
C[C@@H](O)[C@H]1C(=O)N2C(C(=O)O)=C(S[C@@H]3CN[C@H](C(=O)N(C)C)C3)[C@H](C)[C@H]12
CCc1nc2cc(CC(=O)O)ccc2o1
O=c1n(CCCN2CCN(c3cccc(Cl)c3)CC2)nc2ccccn12
COc1ccccc1CN1CCCC2(CCN(C(=O)c3cccn3C)CC2)C1
NC(=O)c1ncn([C@@H]2O[C@@H](CO)[C@@H](O)[C@H]2O)c1O
CCOC(=O)c1ccc(S(=O)(=O)N2CCN(C)CC2)cc1
COc1ccc(CC(NC(C)=O)C(=O)NC2CCN(C(=O)Nc3ccc(Cl)cc3)CC2)cc1OC (centres undefined)

AC50, active:
COc1ccc(CNc2ccnc(-c3ccc4c(c3)OCO4)n2)c(OC)c1 1260 nM
COC(=O)c1cc(OC)c(OC)cc1NC(=S)N1CCCCC1 1580 nM
Cc1ccc(NCCC(=O)c2ccc(Cl)cc2)cc1C 631 nM
O=C(Nc1cc(Sc2ccccn2)cc([N+](=O)[O-])c1)c1ccc(Cl)cc1 2510 nM
CCOC(=O)COc1ccc(/C=C/[N+](=O)[O-])c(OCC(=O)OCC)c1 3160 nM
COc1ccc(CNc2ncncc2-c2ccccc2C(F)(F)F)c(OC)c1 15800 nM
CCSC(N)=Nc1ccc(C(F)(F)F)cc1 2510 nM
O=C(O)c1ccc2c3c1cccc3c(=O)n1c3ccccc3nc21 15800 nM
O=[N+]([O-])c1cccc2c(Br)[nH]nc12 126 nM
COc1ccc(/C=N/n2c(-c3cccs3)n[nH]c2=S)cc1 631 nM
CC1=CC(=C2C(=O)c3ccccc3C2=O)C=C(C)N1Cc1ccco1 1580 nM
CCOCC(=O)Nc1cc(C(=O)Nc2ccccc2)ccc1Cl 2510 nM
O=c1[nH]n(-c2cccc(Cl)c2)c2ncccc12 5010 nM
CCCCOC(=O)c1ccc(O)cc1 79.4 nM
Cc1[nH]c(=O)c(C(=O)/C=C/c2ccccc2F)c2c1CCCC2 11200 nM
Cc1c2c(nc3c(C(=O)NC4CCCC4)cnn13)CCCC2 2820 nM
COc1ccc(CNc2nc(-c3c(C)noc3C)nc3ccccc23)c(OC)c1 794 nM
COc1ccc2c(Cc3c4ccccc4cc4ccccc34)cncc2c1O 126 nM
COc1ccccc1NC(=O)c1nc[nH]c1C(=O)Nc1ccccc1OC 200 nM
Cc1nc2cnc(N3CCN(C)CC3)nc2n(C)c1=O 12600 nM
CCN(CC)CCNc1ccc(CO)c2sc3ccccc3c(=O)c12 126 nM
Cc1ccc(Oc2ccccc2/C=C2\SC(=O)N(C)C2=O)cc1 3160 nM
NC(=O)CN1CCN(c2nc(-c3ccc(F)cc3)cs2)CC1 2510 nM
CCOC(=O)c1cnc(-c2ccccc2)nc1Oc1cccc(Cl)c1 2510 nM
Clc1ccc(-c2csc(N3CCC(c4ccccc4)C3)n2)cc1 (centres undefined) 3550 nM
O=C(c1ccccc1)c1ccc2nc(-c3ccc(NC(=O)c4ccccc4Br)cc3)[nH]c2c1 8910 nM
c1ccc(CCSc2nccn2-c2ccccc2)cc1 1780 nM
CNC(=S)N1CCN(c2cccc(OC)c2)CC1 15800 nM
COc1ccccc1CNc1ccnc(-c2c(C)noc2C)n1 398 nM
CN(C)c1ncc2nc(-c3ccc(Cl)cc3)c(=O)n(Cc3cccs3)c2n1 1580 nM
CN(C)c1ccc(-c2nc(N3CCNCC3)c3ccccc3n2)cc1 10000 nM
COc1ccc2[nH]cc(CCNc3ccnc(-c4cccnc4)n3)c2c1 251 nM
O=c1c(-c2ccc(F)cc2)nc2cnc(Oc3cccc(Cl)c3)nc2n1C1CC1 316 nM
O=C(NC1CCCCCC1)c1cccs1 5010 nM
O=C(c1ccccc1)N1CCSC1=S 14100 nM
CN(C)c1ncc2nc(-c3cccs3)c(=O)n(C[C@H]3CCCO3)c2n1 1580 nM
COc1ccc2[nH]cc(CCNc3ccnc(-c4ccccc4Cl)n3)c2c1 398 nM
COc1ncc2nc(-c3ccccc3)c(=O)n(C)c2n1 1580 nM
COc1ccc(OCCn2c(C)c(/C=N/n3cnnc3)c3ccccc32)cc1 398 nM
O=C(Nc1cc(C(F)(F)F)ccc1-n1cncn1)c1ccc(Br)cc1 562 nM
Clc1ccccc1-c1nc(-n2ccnc2)c2ccccc2n1 158 nM
Cc1ccc(C)c(Cn2c(C(=O)OC(C)C)cc3c2ccn3C)c1 12600 nM
Cn1c(=O)c2c3c(sc2n2cnnc12)CCC3 8910 nM
COc1ccc2[nH]cc(CCNc3ccnc(-c4cccc(NS(C)(=O)=O)c4)n3)c2c1 1580 nM
